The record followed here is PubChem BioAssay AID485298 (National Center for Advancing Translational Sciences (NCATS), 2010).

In all, about 320,000 compounds went through this assay and about 740 (0.23%) were called active. Not shown: some 2% with an inconclusive outcome. This excerpt belongs to a sample that is enriched for actives. Unmarked numbers belong to inactive results. The call rests on the fitted dose curve; in most records, active means well fitted activation curve with a large enough effect; inconclusive means small, poorly fitted or top-dose-only effect; inactive means no such curve, though single readings can be large or run the other way.
Potency means the concentration at half of the fitted maximal effect.

This assay can be described thus: qHTS Assay for Small Molecule Inhibitors of Mitochondrial Division or Activators of Mitochondrial Fusion. Further: nearly all actives have a fitted effect of over 45% in size. On growth rescue (activation): % of control where 0% means no effect. The settings on record: S. cerevisiae fusion-defective mutant growth rescue, CellTiterGlo 48 h; series mostly up to 46.1 µM; growth rescue (activation): at the top concentration. From the text:
NIH Chemical Genomics Center [NCGC] NIH Molecular Libraries Probe Production centers Network [MLPCN] MLPCN Grant: MH081279-01 Assay Submitter (PI): Jodi M. Nunnari NCGC Assay Overview: The budding yeast S. cerevisiae is a powerful system to study mitochondrial fusion. Unlike other organisms, yeast cells without functional mitochondrial DNA (mtDNA) can be propagated and studied as long as they maintain a mitochondrial compartment and are provided with a fermentable carbon source. When mitochondrial fusion is blocked in yeast, mitochondrial tubules rapidly fragment and division continues unopposed. Under conditions where fusion is compromised in mammalian cells, nearly identical changes in mitochondrial structure have been observed. Thus, these findings indicate that steady state mitochondrial structure in cells is a characteristic and specific indicator of fusion activity. Mounting evidence has pointed to a connection between mitochondrial dynamics and apoptosis in mammalian cells. These studies indicate that in mammalian cells mitochondrial dynamics are more integrated into cellular processes than in yeast cells and have evolved not only to distribute the organelle but also to aid in the regulation of cellular homeostasis. Mitochondrial fusion proteins attenuate apoptosis by inhibiting the release of cytochrome c from mitochondria, in part by controlling cristae structures. Thus, small molecules that inhibit mitochondrial […] may promote apoptosis and potentially act as novel chemotherapeutics and stimulation of apoptosis has become an attractive target of anti-cancer therapies. To identify inhibitors of mitochondrial division, we exploit the growth phenotypes of mitochondrial fusion-defective mutants. The temperature sensitive fusion alleles, such as fzo1-1 and mgm1-5, cause mitochondrial membranes to fragment in cells under non-permissive conditions and cells lose mtDNA, and are unable to grow in the presence of non-fermentable carbon source glycerol. Inhibiting mitochondrial division rescues growth. We have developed and optimized a luminescence cell viability assay in 1536 well format for the identification of inhibitors in the yeast mitochondrial fusion-defective assay.
The yeast glycerol stocks where kindly supplied by the laboratory of Dr. Jodi Nunnari, University of California, Davis. All yeast glycerol stock solutions were stored in single use aliquots at -80C. The CellTiterGlo luminescence reagent, containing luciferase and luciferin, were purchased from Promega, and the reagents were stored according to manufacturer's instructions. The Buffer components for the YPEG yeast growth medium were purchased from Sigma-Aldrich (St. Louis, MO). YPEG growth medium: 1% (w/v) yeast extract, 2% (w/v) Bacto-peptone, 3% Ethanol, 3% glycerol, 0.4mM Tryptophan, 0.36mM Adenine. qHTS Assay Protocol: 1.#Dispense 2.5 ul yeast growth medium per 1536 well plate. 2.#Transfer 23 nl per well of compound to plate. 3.#Dispense 2.5 ul yeast solution at appropriate seeding density per well. 4.#Incubate for 48 hours at 37C. 5.#Dispense 5 ul of CellTiterGlow solution per well. 6.#Incubate at ambient for 10 minutes. 7.#Read using bio-luminescence protocol on Viewlux.
(Quantitative high-throughput screening tests each substance at several concentrations.)
Take `O=C(Nc1nnc(-c2ccccc2)o1)c1cc(-c2cccs2)nc2ccccc12`: the Potency was 12.6 µM (active). For the compound `COc1cc(C2NC(=O)NC(c3ccccc3)=C2C(C)=O)c(Br)cc1OCC(N)=O` (stereo unspecified), the “growth rescue (activation)” value is 2.71%. As for `COc1cc(OC)cc(C(=O)N[C@H](C(=O)Nc2nc3ccccc3[nH]2)C(C)C)c1`, the “growth rescue (activation)” value is -2.45%. Turning to `COc1ccc(C2CC(=O)Nc3c2c(=O)nc2c(C)cccn32)cc1OC` (stereo unspecified), the “growth rescue (activation)” value was -1.37%. Take `O=C1CSC(=O)N1CCOCCN1C(=O)CSC1=O`: the “growth rescue (activation)” value was -3.76%. In the case of `O=C(c1ccc(CSc2ccccc2)cc1)N1CCCCCC1`, the Potency was 10 µM (active).

`CC(CN1CCOCC1)OC(=O)c1ccc(Cl)cc1Cl` (stereo unspecified): the “growth rescue (activation)” value was -1.69%. `Cc1ccsc1/C=C1\SC(N2CCOCC2)=NC1=O`: the “growth rescue (activation)” value is 1.79%.

Turning to `COc1cc(OC)c(C(=O)Nc2ccccc2-c2ccccc2)cc1OC`, the Potency was 15.8 µM (active). Take `Cc1ccc(C(=O)OC(C)CN2CCOCC2)cc1` (stereo unspecified): the Potency was 22.4 µM (active). Regarding `COCCNC(=S)N/N=C/c1c(C)[nH]c2ccccc12`, the “growth rescue (activation)” value is -4.82%. For the compound `COc1ccc(-c2c(-c3cc(OC)cc(OC)c3)n(C)c3ccc(-c4ccn[nH]4)cc23)cc1`, the Potency is 10 µM (active).

Regarding `CN(c1ccccc1)S(=O)(=O)c1cc(C(=O)OCC(=O)N2CCN(C(=O)c3ccco3)CC2)ccc1Cl`, the “growth rescue (activation)” value was 5.81%.

Consider `NC1CCN(O)C1=O` (stereo unspecified), for which the “growth rescue (activation)” value was -8.2%. The same measure, in the same setting: then `Cc1csc(OCC(=O)Nc2ccc(C)c(C)c2)n1`, with 5.43%. Take `CCOC(=O)c1c(CNCc2ccccc2F)c2sc(C)cc2n1C`: the “growth rescue (activation)” value was -0.808%. With `Cc1csc(=NC(=O)c2ccccc2)n1CCO`, the “growth rescue (activation)” value is -5.75%. Still for that read-out and setting: then `COC(=O)c1cc(S(=O)(=O)NCC2CCN(Cc3ccc(Cl)cc3)CC2)cn1C`, with 4.02%.

In the case of `O=c1c(Cl)c(NCc2ccc(F)cc2Cl)cnn1C12CC3CC(CC(C3)C1)C2`, the “growth rescue (activation)” value was 3.54%. `Nc1ncnc2c1c(I)cn2[C@@H]1C[C@H](N)[C@@H](O)[C@H]1O`: the “growth rescue (activation)” value was -0.615%. On the same count and under the same terms, in the case of `COc1cccc(C(=O)NCCS(=O)(=O)NCC2CCCO2)c1` (stereo unspecified) it was -4.41%. For the compound `O=C1CCCC2=C1C(c1cccs1)CC(=O)N2c1ccc(F)cc1` (stereo unspecified), the “growth rescue (activation)” value was 3.59%. With `Cc1csc(=Nc2ccccc2)n1CCO`, the “growth rescue (activation)” value is -1.72%. With `CCOc1ccc(/C(O)=C2\C(=O)C(=O)N(c3ccc(OC)cc3)C2c2ccccc2[N+](=O)[O-])cc1` (stereo unspecified), the “growth rescue (activation)” value is -5.38%. Consider `COc1cc(C2CC(=O)c3cnc(NC(C)=O)nc3C2)cc(OC)c1OC` (stereo unspecified), for which the “growth rescue (activation)” value is 0.0051%. Take `CCCCN(C(=O)C(CCSC)N1C(=O)c2ccccc2C1=O)c1c(N)n(CCC)c(=O)[nH]c1=O` (stereo unspecified): the “growth rescue (activation)” value is 0.275%. On to `O=C(NCc1cccnc1)Nc1cccc(NC(=O)NCc2cccnc2)c1F`, for which the “growth rescue (activation)” value is -4.47%.

Take `COc1cccc(-n2c(=O)c3c(C)c(C(=O)N(C)C)sc3n(CC(=O)NCCc3ccc(OC)c(OC)c3)c2=O)c1`: the “growth rescue (activation)” value was -2.48%. For the compound `COc1cccc(/C=C2\Sc3ccc(C(=O)NCC4CCCO4)cc3N(C)C2=O)c1` (stereo unspecified), the Potency was 17.8 µM (active). Take `CCCCCc1ccc(-c2ccc(OCC)cc2)nc1`: the “growth rescue (activation)” value was -3.67%. With `NC(N)=Nc1nc2ccc(Br)cc2c(=O)[nH]1`, the “growth rescue (activation)” value was 3.53%.

With `CC(=O)/C(C)=N/O`, the Potency is 20.6 µM (active). For the compound `Cc1ccc(S(=O)(=O)/N=C(/NC(=S)Nc2c(C)n(C)n(-c3ccccc3)c2=O)c2ccccc2)cc1`, the “growth rescue (activation)” value was 0.193%.

In the case of `CN(C)C(=O)c1ccc(NC(=O)c2ccccc2-c2ccccc2)cc1`, the “growth rescue (activation)” value was -1.29%.

As to `O=C1CN(C(=O)CN2C(=O)NC3(CCCCC3)C2=O)c2ccccc2N1`, the “growth rescue (activation)” value was -1.41%. In the case of `Cc1cc(NC(=O)Nc2c[nH]c(=O)[nH]c2=O)ccc1Br`, the “growth rescue (activation)” value is 0.148%.

In the case of `COc1cc(OC)cc(-c2c(-c3ccc(F)cc3)c3cc(-c4ccc5cc[nH]c5c4)ccc3n2C)c1`, the “growth rescue (activation)” value is 0.6%. On the same count and under the same terms, in the case of `O=C(NC1CCCC1)C(c1ccco1)N(C(=O)c1ccco1)c1ccc(F)cc1` (stereo unspecified) it was 0.928%; in that of `CCCN1CCN(C(=O)Cn2ncc3ccccc32)CC1`, -6.24%. The same measure, in the same setting: in the case of `CC(=O)Nc1ccc(S(=O)(=O)NCCc2ccccc2)cc1` it was -2.71%. In the case of `CC1CC2C3CCC4=CC(=O)C=C[C@]4(C)[C@@]3(F)[C@@H](O)C[C@]2(C)[C@@]1(O)C(=O)CO` (stereo partly specified), the “growth rescue (activation)” value was -2.79%. Take `CCn1cc(/C=C(\NC(=O)c2ccc(C)cc2)C(=O)NCCN2CCOCC2)c2ccccc21`: the “growth rescue (activation)” value was 2.95%.

As for `COc1ccc(-n2c(SCC(=O)Nc3ccc(Cl)c(C)c3)nc3n[nH]c(C)c3c2=N)cc1`, the “growth rescue (activation)” value is 1.03%. As for `NC(=O)C1CCN(Cc2nc3c(Br)cc(Br)cc3c(=O)[nH]2)CC1`, the “growth rescue (activation)” value was 1.78%. Consider `COc1ccc(S(=O)(=O)N2CCN(CC(=O)N3c4ccccc4CC3C)CC2)cc1OC` (stereo unspecified), for which the “growth rescue (activation)” value was -2.4%. With `CC1(C)CC2CC(C)(CN2c2ncnc3ccc(Br)cc23)C1` (stereo unspecified), the Potency was 15.8 µM (active). Regarding `CCN1C(=O)[C@@H]2[C@@H](c3ccc(-c4cccc(Cl)c4)cc3)N3CCC[C@@]3(C(=O)OC)[C@@H]2C1=O`, the “growth rescue (activation)” value was 21.1%. Still for that read-out and setting: then `COC(=O)C(C)N=Cc1ccccc1` (stereo unspecified), with 1.48%. Regarding `COc1ccc(CNC(=O)CNC(=O)c2sc3ccccc3c2Cl)cc1OC`, the “growth rescue (activation)” value is -3.78%. Turning to `CC(=O)OCCOCn1cnn2c(=O)c(Br)c(C)nc12`, the “growth rescue (activation)” value is -1.24%. In the case of `CN(C)C(=O)c1ccc2c(c1)C1C3CCC(C3)C1C(c1ccccc1)N2` (stereo unspecified), the Potency was 12.6 µM (active).
